From PubChem BioAssay AID686978 (National Center for Advancing Translational Sciences (NCATS), 2013)
In all, about 420,000 compounds went through this assay and about 64,000 (15%) were called active. Inconclusive results (about 27%) are left out. The call rests on the fitted dose curve; in most records, active means well fitted inhibition curve with a large enough effect; inconclusive means small, poorly fitted or top-dose-only effect; inactive means flat fitted curve, though single readings scatter. Not all results are given here. Entries that show only a call come without a potency.

experiment: qHTS for Inhibitors of human tyrosyl-DNA phosphodiesterase 1 (TDP1): qHTS in cells in absence of CPT; conditions: DT40 Tdp1-/- hTDP1 cells, no CPT, ATP luminescence, 48 h; activity change, negative = growth inhibition: at 46.2 µM (top of the series); further: nearly all actives have a fitted effect of over 55% in size
In short: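 Chicken DT40 Tdp1-/- cells complemented with human TDP1, screened without camptothecin (DMSO vehicle only), 400 cells/well. Compounds pin-transferred, cells incubated at 37 °C for at least 48 hr. Growth read as ATP-dependent luminescence (CellTiter-Glo, 30 min at RT).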
Potency means the concentration at half of the fitted maximal effect.

Compound | Potency
COc1ccc(Cl)cc1C(=O)OCC(=O)NCc1cccs1 | inactive
Cn1cnc([N+](=O)[O-])c1Sc1ccccc1 | 23.1 µM (active)
CCOc1ccc(NC(=O)C2CCCN(C(=O)Nc3ccccc3)C2)cc1 (stereo not given) | inactive
COc1ccc(CN2C3CCCC2CC(NC(=O)c2cccc(F)c2)C3)cc1 (stereo not given) | inactive
O=C1C(Cl)=C(Oc2ccccc2)C(=O)c2ccccc21 | 0.259 µM (active)
CC(C)(CNC(=O)CNC(=O)C1CCCCC1)N1CCOCC1 | inactive
O=C(Cn1nc(C(F)(F)F)c2c1CCC2)NCc1ccc(F)cc1 | inactive
O=C(NCCc1ccc(Cl)cc1)c1cccc(N2CCCC2=O)c1 | inactive
Cc1ccc(S(=O)(=O)c2c[nH]c3ccc(C)cc3c2=O)cc1 | inactive
CCn1c(C)cc(=O)cc1-c1ccc(Cl)cc1 | inactive
C=CCOc1ccc(/C=C/C(=O)OC(C)C(=O)Nc2ccc(NC(C)=O)cc2)cc1 (stereo not given) | inactive
COc1cccc(CNC(=O)C2CCN(S(=O)(=O)c3ccc4c(ccn4C)c3)CC2)c1 | inactive
O=C(CCNC(=O)c1ccc([N+](=O)[O-])cc1)Nc1ccccc1N1CCOCC1 | inactive
Cc1cc(NC(=O)CCC(=O)N(c2cccc(F)c2)C(C(=O)NC2CCCC2)c2ccncc2)no1 (stereo not given) | inactive
CC1=C(C/C=C(\C)CCCC(C)CCCC(C)CCCC(C)C)C(=O)c2ccccc2C1=O (stereo not given) | inactive
CCOc1ccc(-n2cnc3c(=O)[nH]c(N)nc32)cc1 | inactive
COc1cc(/C=C(/NC(=O)c2ccc(Cl)cc2Cl)C(=O)O)cc(OC)c1OC | inactive
COc1ccc(-c2nc3ccccc3c(=O)n2CCc2ccc(O)cc2)cc1 | 9.2 µM (active)
O=C(C1CCCN(S(=O)(=O)c2ccc([N+](=O)[O-])cc2)C1)N1CCCCC1 (stereo not given) | 16.4 µM (active)
CC(NS(=O)(=O)c1ccccc1)c1n[nH]c(=S)n1-c1ccccc1 (stereo not given) | inactive
CCCSC(=S)NC1CCS(=O)(=O)C1 (stereo not given) | 20.6 µM (active)
O=C(CCC(=O)c1ccccc1)NCc1cccc(C(F)(F)F)c1 | inactive
O=S(=O)(NCCS(=O)(=O)N1CCN(c2ccccc2)CC1)c1ccc(F)cc1 | inactive
O=C(Nn1cnnc1)c1cc(Cl)ccc1Cl | inactive
COc1ccccc1CNC(=O)C1CCN(c2nc3ccccc3o2)CC1 | inactive
CC(C)(C)NC(=O)C(CCc1ccccc1)n1c(=O)c(-c2ccccc2)nc2ccccc21 (stereo not given) | 2.91 µM (active)
COCCN(C(=O)CCC(=O)Nc1nccs1)C(C(=O)NC(C)(C)C)c1ccc(Cl)cc1 (stereo not given) | inactive
N=C1C(c2nc3ccccc3s2)=C(O)CN1NC(=O)c1ccc([N+](=O)[O-])cc1 | 23.1 µM (active)
CCOC(=O)C(Sc1ncc(C#N)c(N)n1)C(C)C (stereo not given) | inactive
Cc1ccc(OCC(=O)Nc2ccc(S(=O)(=O)Nc3ccccn3)cc2)cc1 | inactive
